PubChem BioAssay (NCATS)
Inconclusive results are not listed. The source made the active and inactive calls. Unless noted, calls come from the whole dose curve; as a rule, active = well fitted curve in the direction sought with a large enough effect; inconclusive = small, poorly fitted or top-dose-only effect, or another doubt; inactive = no such curve, though single readings can be large; an effect the other way counts as inactive or inconclusive.

Tests used:
[1] = test system: Zika virus NS2B-NS3 protease (linked construct); experiment: Primary screen NINDS Rhodamine qHTS for Zika virus inhibitors (AID 1347160); note: % is set by controls: 0 for no effect and ±100 for the full control effect; nearly all actives have a fitted effect of over 55% in size
In short: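 Purified linked NS2B-NS3 protease (NS2B hydrophilic domain joined to NS3 protease by flexible linker), 25 nM in 10 mM Tris-HCl pH 8.0, 0.01% Tween 20. Compounds titrated, 15 min preincubation at room temperature; 1.5 microM Rhodamine110 substrate, FITC fluorescence change over 15 min.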

[2] = Primary redox qHTS assay for identification of artifact compounds. (AID 1845223);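 note: 0% = DMSO and 100% = reference compound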
In short: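 Amplex Red (25 uM) and HRP (250 mU/mL) in HBSS, with compounds for 15 min, then 250 uM DTT for 30 min, room temperature, dark. Fluorescence 525/598 nm read; normalized to DMSO and 10 uM DA3003; Hill fit.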

CAOV3 = experiment: Primary qHTS to identify gynecologic anti-cancer compounds using libraries of approved drugs and bioactive compounds (AID 1345084); conditions: Gynecologic cancer cell panel viability, ATPlite luminescence, 48 h; series mostly up to 57.5 µM; note: nearly all actives have a fitted effect of over 55% in size; note: potency is the fitted concentration of half-maximal effect
In short: (§1)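 Luminescence from the ATPlite ATP-monitoring reagent indicates viable cell number; lower signal means cytotoxicity. Cells received compound 16 h after seeding and were exposed for 48 h across five concentrations.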

JEG-3 = experiment: as above; conditions: Gynecologic cancer cell panel viability, ATPlite luminescence, 48 h; series mostly up to 57.5 µM
In short: as §1

[3] = molecular target: Calcium and integrin-binding protein 1 (Homo sapiens) (UniProt Q99828); experiment: Primary qHTS for Identification of Calcium Integrin Binding Protein 1 (CIB1) Competitor (AID 1508620);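 note: GST tagged CIB1 binding a fluorescein labelled alphaIIb integrin peptide tracer; top concentration of the series differs between compounds; % is set by controls: 0 for no effect and ±100 for the full control effect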
Calcium and integrin-binding protein 1 (Homo sapiens), sequence (Q99828 whole entry, looked up): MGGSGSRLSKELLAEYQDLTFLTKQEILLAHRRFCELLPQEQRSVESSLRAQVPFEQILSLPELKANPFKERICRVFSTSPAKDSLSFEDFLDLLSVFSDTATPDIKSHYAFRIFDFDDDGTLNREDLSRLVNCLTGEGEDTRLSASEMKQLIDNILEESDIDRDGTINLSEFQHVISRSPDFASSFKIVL
In short: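 CIB1-GST (1 uM final) and compound incubated 15 min at room temperature before adding FITC-alphaIIb peptide tracer (100 nM final). Competition for binding read by fluorescence polarization (ex 480, em 540) after another 15 min at room temperature.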

[4] = molecular target: Cytochrome P450 2C9 (Homo sapiens) (UniProt P11712); experiment: Cytochrome P450 family 2 subfamily C member 9 (CYP2C9) small molecule antagonists: luciferase biochemical (cell-free) qHTS assay (AID 1645842; active = well fitted curve in the direction sought with a large enough effect in the repeat runs; an effect the other way counts as inactive or inconclusive)
Cytochrome P450 2C9 (Homo sapiens), sequence (P11712 whole entry, looked up): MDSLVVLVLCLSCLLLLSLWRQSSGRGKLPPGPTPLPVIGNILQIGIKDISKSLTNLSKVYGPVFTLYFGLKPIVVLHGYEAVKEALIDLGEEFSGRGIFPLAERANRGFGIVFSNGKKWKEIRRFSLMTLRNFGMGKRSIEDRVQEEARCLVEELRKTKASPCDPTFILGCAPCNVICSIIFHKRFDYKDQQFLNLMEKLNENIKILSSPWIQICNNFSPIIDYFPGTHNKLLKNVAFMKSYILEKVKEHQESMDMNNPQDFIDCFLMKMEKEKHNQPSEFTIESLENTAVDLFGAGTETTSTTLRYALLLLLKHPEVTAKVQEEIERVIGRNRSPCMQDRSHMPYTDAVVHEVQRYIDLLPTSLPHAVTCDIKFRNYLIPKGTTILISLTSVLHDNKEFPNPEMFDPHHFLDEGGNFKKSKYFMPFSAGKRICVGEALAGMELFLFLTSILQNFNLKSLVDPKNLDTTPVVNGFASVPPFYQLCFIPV
In short: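 Luminescence, after 20 min with luciferin detection reagent, reflected CYP2C9 turnover during a 1 h NADPH-driven reaction at 37C. Enzyme-substrate mix contained 0.4% bovine serum albumin and was preincubated with compound 10 min at room temperature.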

[5] = Cytotoxicity counterscreen for inhibitors of SARS-CoV-2 cell entry (AID 1645845; calls by dose curve; note: % is set by controls: 0 for no effect and ±100 for the full control effect; nearly all actives have a fitted effect of over 50% in size)
In short: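 48 h compound treatment (after 1 h preincubation), HEK293-ACE2 cells, 37 C/5% CO2; ATP luminescence endpoint; normalized to cell wells and media blanks.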

[6] = Primary qHTS to identify inhibitors of SARS-CoV-2 cell entry (AID 1645846; calls by dose curve; note: nearly all actives have a fitted effect of over 45% in size; note: potency is the fitted concentration of half-maximal effect); conditions: activity change, negative = inhibition: at 57.1 µM (top of the series) unless noted
In short: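 Data are normalized to wells receiving SARS-CoV-2-S pseudoparticles and those given bald particles. Entry signal was luciferase luminescence in stable hACE2 Expi293F cells, 48 hr post-infection, after 1 hr compound pretreatment.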

SKOV3 = experiment: Primary qHTS to identify gynecologic anti-cancer compounds using libraries of approved drugs and bioactive compounds (AID 1345084); conditions: Gynecologic cancer cell panel viability, ATPlite luminescence, 48 h; series mostly up to 57.5 µM; note: nearly all actives have a fitted effect of over 55% in size; note: potency is the fitted concentration of half-maximal effect
In short: as §1

[7] = P-glycoprotein substrates identified in KB-3-1 adenocarcinoma cell line, qHTS therapeutic library screen (AID 1346986);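 note: potency is the fitted concentration of half-maximal effect; potency is for cytotoxicity meaning loss of cell viability; nearly all actives have a fitted effect of over 60% in size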
In short: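 Cells seeded 500/well in DMEM/10% FCS; compounds pinned in dose-response; 72 h incubation; CellTiter-Glo added, 5 min, luminescence. KB-8-5-11 run ±tariquidar to test reversal of P-gp resistance.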

[8] = P-glycoprotein substrates identified in KB-8-5-11 adenocarcinoma cell line, qHTS therapeutic library screen (AID 1346987); note: nearly all actives have a fitted effect of over 65% in size; note: potency is the fitted concentration of half-maximal effect
In short: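 Steps: plate 500 KB-8-5-11 cells/well in DMEM + 10% FCS (colchicine removed); pin compounds in dose-response; incubate 72 h, 37 degree C, 5% CO2; add CellTiter-Glo, 5 min; read luminescence.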

[9] = test system: Zika virus NS2B-NS3 protease (unlinked complex); experiment: Primary screen GU Rhodamine qHTS for Zika virus inhibitors: Unlinked NS2B-NS3 protease assay (AID 1347159); note: % is set by controls: 0 for no effect and ±100 for the full control effect; nearly all actives have a fitted effect of over 60% in size
In short: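 Noncovalent NS2B hydrophilic domain–NS3 protease domain complex (25 nM) preincubated 15 min at room temperature with compounds (up to 114 microM) in 10 mM Tris-HCl pH 8.0, 0.01% Tween 20; 1.5 microM Rhodamine110 substrate added, fluorescence change over 15 min fitted to Hill equation.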

[10] = qHTS drug screen for cell cycle checkpoint inhibitors in PARPi-resistant BRCA-mutant ovarian cancer cell lines. (AID 1963452; calls by dose curve); conditions: PEO1/OlaR viability, CellTiter-Glo luminescence, 96 h, stronger effect = lower value
In short: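 PEO1, PEO4 and PEO1/OlaR ovarian cancer cells, 600 per well, exposed 96 h at 37C to a dilution series. Viability read by CellTiter-Glo luminescence, normalized to DMSO and empty wells; activity summarized as Z-AUC.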

HeLa = experiment: Primary qHTS to identify gynecologic anti-cancer compounds using libraries of approved drugs and bioactive compounds (AID 1345084); conditions: Gynecologic cancer cell panel viability, ATPlite luminescence, 48 h; series mostly up to 57.5 µM; note: nearly all actives have a fitted effect of over 55% in size; note: potency is the fitted concentration of half-maximal effect
In short: as §1

[11] = molecular target: Catechol O-methyltransferase (Homo sapiens) (UniProt P21964); experiment: Confirmatory Screen for Target Class Profiling of Small Molecule Inhibitors of Methyltransferases (AID 1745852; calls by dose curve; note: potency is the fitted concentration of half-maximal effect); conditions: MTase-Glo luminescence, SAH detection, recombinant enzyme; measured here: COMT max response; stronger effect = lower value
Catechol O-methyltransferase (Homo sapiens), sequence (P21964 whole entry, looked up): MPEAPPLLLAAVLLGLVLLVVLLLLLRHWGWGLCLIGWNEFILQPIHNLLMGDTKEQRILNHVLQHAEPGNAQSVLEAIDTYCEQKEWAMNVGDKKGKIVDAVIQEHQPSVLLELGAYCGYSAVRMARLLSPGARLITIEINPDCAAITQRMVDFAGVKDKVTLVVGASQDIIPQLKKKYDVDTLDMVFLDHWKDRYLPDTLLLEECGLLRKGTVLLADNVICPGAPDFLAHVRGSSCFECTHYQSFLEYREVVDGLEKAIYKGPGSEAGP

[12] = molecular target: Guanidinoacetate N-methyltransferase (Homo sapiens) (UniProt Q14353); experiment: as above; conditions: activity change, negative = inhibition: at 57.3 µM (top of the series) unless noted
[13] = molecular target: Nicotinamide N-methyltransferase (Homo sapiens) (UniProt P40261); experiment: as above; conditions: MTase-Glo luminescence, SAH detection, recombinant enzyme; measured here: NNMT max response; stronger effect = lower value
Nicotinamide N-methyltransferase (Homo sapiens), sequence (P40261 whole entry, looked up): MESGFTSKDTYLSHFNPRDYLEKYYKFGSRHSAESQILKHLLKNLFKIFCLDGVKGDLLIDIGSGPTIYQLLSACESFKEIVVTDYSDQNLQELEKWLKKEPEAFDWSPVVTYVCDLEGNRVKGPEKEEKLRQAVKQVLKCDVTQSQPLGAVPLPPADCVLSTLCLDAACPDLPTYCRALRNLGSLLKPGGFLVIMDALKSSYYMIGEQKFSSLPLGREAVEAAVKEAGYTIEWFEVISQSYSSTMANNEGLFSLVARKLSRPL

HACAT = experiment: qHTS assay to identify novel small-molecules to repurpose for Merkel cell carcinoma treatment (AID 1296009); conditions: MCC and control cell lines, CellTiter-Glo viability, 72 h; at 44.8 µM (top of the series) unless noted; note: nearly all actives have a fitted effect of over 60% in size
In short: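 72 hr, 37 degree celsius; NPC 8-pt / MIPE 11-pt dose response; compound pinned in DMSO; CellTiter-Glo, 10 min RT, luminescence; normalized to no-cell and DMSO controls.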

C[C@]12CC[C@H](O)C[C@H]1CC[C@@H]1[C@@H]2[C@H](O)C[C@]2(C)[C@@H](c3ccc(=O)oc3)CC[C@]12O
active: Potency (CAOV3) 100 nM
inactive: Potency [1] | Potency [2] | Potency (JEG-3)

Cc1sc2c(c1C)C(c1ccc(Cl)cc1)=NC(CC(=O)Nc1ccc(O)cc1)c1nnc(C)n1-2 (configuration not stated)
-87.5%: activity change, negative = inhibition [6]
inactive: Potency [1] | Potency [3] | Potency [4] | Potency [5] | Potency [2] | Potency (JEG-3)
active: Potency (SKOV3) 3160 nM

C[C@H]1CCC/C=C/C2C[C@H](O)C[C@H]2[C@H](O)/C=C/C(=O)O1 (some centres not stated)
active: Potency [7] 146 nM | Potency [8] 184 nM | Potency [6] 1000 nM | Potency (CAOV3) 316 nM | Potency (HeLa) 355 nM | Potency (JEG-3) 891 nM
-1.2: Z-AUC ([10]; measured here: PEO4 Z-AUC)
-1.19: Z-AUC ([10]; measured here: PEO1 parental Z-AUC)
inactive: Potency [9] | Potency [1] | Potency [3] | Potency [5] | Potency [2] | Z-AUC [10] -0.883

N#Cc1cn([C@@H]2O[C@H](CO)[C@H](O)[C@@H]2O)c2ncnc(N)c12
inactive: Potency [9] | Potency [3] | Potency [4] | Potency [2]
-89.8%: activity [13]
-98.2%: activity [11]
active: Potency [8] 20.6 nM | Potency [12] 38300 nM

C[C@]12CC[C@H](O[C@@H]3O[C@H](CO)[C@@H](O)[C@H](O)[C@H]3O[C@@H]3O[C@H](CO)[C@@H](O)[C@H](O)[C@H]3O)CC1=CC[C@@H]1[C@@H]2CC[C@]2(C)[C@@H](C3=CC(=O)OC3)CC[C@]12O
inactive: Potency [9] | Potency [1] | Potency [3] | Potency [2] | Potency (CAOV3) | Potency (JEG-3)

OCc1nnc2n1-c1ccc(Cl)cc1C(c1ccccc1Cl)=NC2
inactive: Potency [8] | Potency [9] | Potency [1] | Potency [3] | Potency [2] | Potency (CAOV3) | Potency (HeLa) | Potency (JEG-3) | Potency (SKOV3)

Cc1ccccc1CN1CCC(N2CCC(n3c(=O)[nH]c4ccccc43)CC2)CC1
inactive: Potency [1] | Potency [3] | Potency [4] | Potency [2] | Potency (HeLa) | Potency (JEG-3)

CCC1NC(=O)C2C(Cl)C(Cl)CN2C(=O)C(CC)NC(=O)CC(c2ccccc2)NC(=O)C(CO)NC1=O (configuration not stated)
inactive: Potency [8] | Potency [3] | Potency [2] | outcome (HACAT) inactive [at 17.4 µM] | Potency (CAOV3) | Potency (HeLa) | Potency (JEG-3)

CCC1C2CC3C4N(C)c5ccccc5C45CC(C2C5O)N3C1O (configuration not stated)
inactive: Potency [8] | Potency [9] | Potency [1] | Potency [2] | Potency (CAOV3) | Potency (HeLa) | Potency (JEG-3) | Potency (SKOV3)

O=C(CC1NCCC[C@H]1O)Cn1cnc2cc(Br)c(Cl)cc2c1=O (some centres not stated)
inactive: Potency [8] | Potency [4]
